Results taken from PubChem BioAssay (NCI).
This is part of a sample that, as a whole, favours compounds with a hit. Of some 83,000 tested, about 20% had one in any assay.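 How to read the values: 0–100, growth inhibition (40 = 60% inhibited); 0, no net growth; -100 to 0, cell death (-40 = 40% of starting cells died; -100 = all dead).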 A number with no mark means an inactive call. The source made the active and inactive calls. The calls were made as follows: active = growth percent below 10; inactive = the rest.

Tests used:
Assay in all cases: NCI-60 one-dose screen, 48 h (100 = growth as untreated, 0 = no growth, -100 = all killed)
Details in all cases: 10 µM
HCT-15 colon = system: HCT-15 colon
HT29 colon = system: HT29 colon
SNB-75 CNS = system: SNB-75 CNS
SNB-19 CNS = system: SNB-19 CNS
U251 CNS = system: U251 CNS
PC-3 prostate = system: PC-3 prostate
SK-MEL-5 melanoma = system: SK-MEL-5 melanoma
UACC-62 melanoma = system: UACC-62 melanoma
LOX IMVI melanoma = system: LOX IMVI melanoma
SK-MEL-28 melanoma = system: SK-MEL-28 melanoma

Compound | growth (HCT-15 colon) | growth (HT29 colon) | growth (SNB-75 CNS) | growth (SNB-19 CNS) | growth (U251 CNS) | growth (PC-3 prostate) | growth (SK-MEL-5 melanoma) | growth (UACC-62 melanoma) | growth (LOX IMVI melanoma) | growth (SK-MEL-28 melanoma)
Nc1n[nH]c2cccc(C#Cc3cccc(NC(=O)Nc4cc(C(F)(F)F)cc(C(F)(F)F)c4)c3)c12 | -81.8% (active) | -49.7% (active) | -0.721% (active) | -19.7% (active) | -78.5% (active) | -4.77% (active) | -100% (active) | -90.9% (active) | -100% (active) | -88.5% (active)
CCOc1ccc(/C=N/NC(=O)Cn2nc(Cc3ccc([N+](=O)[O-])cc3)c3onc(C)c3c2=O)cc1 | 33.7% | 34.6% | 6.05% (active) | -6.58% (active) | -66% (active) | 23.1% | 27.7% | 49.9% | -63.5% (active) | 49.7%
O=C(NCCCCCCCCCC[P+](c1ccccc1)(c1ccccc1)c1ccccc1)c1ccc(-n2nc(-c3ccccc3O)nc2-c2ccccc2O)cc1 | -90.4% (active) | -72.9% (active) | -27.1% (active) | -93.9% (active) | -50% (active) | -48.3% (active) | -100% (active) | -88.9% (active) | -96.9% (active) | -93.8% (active)
Cc1nn(-c2ccccc2)c2ncn(CC(=O)N/N=C/c3c[nH]c4ccccc34)c(=O)c12 | 89.2% | 99.5% | 78.5% | 91.5% | 83.8% | 65.4% | 85.5% | 80.7% | 84.4% | 114%
CN1CCc2c(sc3ncnc(N/N=C/c4cn(-c5ccccc5)nc4-c4ccc(Br)cc4)c23)C1 | 27.4% | 16.5% | 88.8% | 62.4% | 44.9% | 20.8% | 50% | 67.3% | 28.4% | 68.9%
Cc1ccc(C(=O)NNC(=O)CSc2nc3ccccc3c(=O)[nH]2)cc1 | 103% | 111% | 83.1% | 92.8% | 104% | 90.4% | 98.7% | 89.4% | 96.3% | 104%
O=C(Nc1ccc(Cl)c([N+](=O)[O-])c1)Nc1ccc(Cl)c([N+](=O)[O-])c1 | 7.01% (active) | 13.1% | 61.2% | 10.8% | 10.6% | 10.4% | -26.7% (active) | 3.62% (active) | -8.77% (active) | 8.08% (active)
CCOP(=O)(OCC)O[C@H]1CC[C@]2(C)[C@H]3CC[C@@H]4[C@@H]([C@](C)(O)CCC=C(C)C)CC[C@@]4(C)[C@]3(C)CC[C@H]2C1(C)C | 10.7% | -50.2% (active) | 51.4% | 45.4% | 12.8% | 19.8% | -84.2% (active) | 43.5% | -100% (active) | 48.8%
O=C(CSc1nnc(-c2c[nH]c3ccccc23)n1-c1ccccc1)c1ccccc1 | 79.4% | 47.9% | 100% | 19.2% | 10.8% | 65.8% | 90.7% | 73.4% | 29.2% | 100%
COc1cc2c3c(n(CCCN4CCOCC4)c(=O)c2cc1OC)-c1nc2c(cc1C3=O)OCO2 | 41.5% | 7.3% (active) | 49.9% | 15% | -18.9% (active) | 43.6% | -6.78% (active) | -8.82% (active) | -76.6% (active) | 66.1%
COc1cc(OC(F)(F)F)ccc1C(=O)Nc1sc2c(c1C#N)CCC(=O)C2 | 14.6% | 95% | 93.7% | 91.8% | 7.29% (active) | 37.6% | 72.3% | 65.6% | 64.7% | 121%
CC1(C)CC[C@]23CC[C@]4(C)[C@H](CC[C@@H]5[C@@]6(C)CC[C@H](N)C(C)(C)[C@@H]6CC[C@]54C)[C@H]2[C@H]1OC3=O | -91.7% (active) | -66.7% (active) | -75.3% (active) | -98.7% (active) | -88.9% (active) | -57.5% (active) | -100% (active) | -96.1% (active) | -98.9% (active) | -100% (active)
Cc1noc2c(Cc3ccc([N+](=O)[O-])cc3)nn(CC(=O)N/N=C/c3ccc(Cl)cc3)c(=O)c12 | 80.5% | 62.3% | 44.9% | 42.2% | 12.7% | 59.5% | 88.4% | 65.3% | 40.7% | 69.9%
CC(=O)OC[C@@]1(C)C2CC[C@]3(C)C(CC=C4C5CC(C)(C)CC[C@]5(C(=O)Nc5ccccc5)CC[C@]43C)[C@@]2(C)C[C@@H](OC(C)=O)[C@@H]1OC(C)=O (stereo not given in full) | 25.1% | 28.5% | 58.4% | 39.9% | 39.9% | 27.7% | 2.74% (active) | 31% | 3.23% (active) | 59.2%
NS(=O)(=O)c1ccc(NC(=O)CSc2ccc(-c3ccc(Cl)cc3)nn2)c(Br)c1 | 54.1% | 64.7% | 42.3% | 27% | -25.6% (active) | 35.7% | 68.8% | 65.4% | 19.7% | 79.5%
C#CCNC(=O)CCC(=O)OC[C@]12CC[C@@H](C(=C)C)[C@@H]1C1CC[C@@H]3[C@@]4(C)CCCNC(C)(C)[C@@H]4CC[C@@]3(C)[C@]1(C)CC2 (stereo not given in full) | -64.9% (active) | -68.1% (active) | 98.8% | 34% | -74.2% (active) | -20.3% (active) | -100% (active) | -42.8% (active) | -100% (active) | -98.5% (active)
C=C(c1ccc(OC)c(N)c1)c1cc(C)nc2ccccc12 | 3.55% (active) | -20.8% (active) | 21.4% | 10.3% | 7.35% (active) | 31.2% | -55% (active) | 24.1% | 10.3% | 62.4%
O=c1c2ccccc2nc(COc2ccccc2)n1/N=C/c1ccc(N2CCOCC2)cc1 | 80.8% | 93.8% | 43.9% | 3.55% (active) | 51.5% | 75.6% | 82% | 69.4% | 69.6% | 83.3%
COc1ccc(N2N=C(c3ccc4c(c3)OCCO4)CC2c2cccc(NC(=O)CCCNS(=O)(=O)c3ccc(F)cc3)c2)cc1 (stereo not given) | 67.5% | 84.4% | 42.4% | 69.3% | 75.4% | 52% | 64.2% | 61.8% | 72.5% | 81.5%
O=C1Nc2cc(Cl)ccc2/C1=C/c1cccc(OCc2ccc(Br)cc2F)c1 | 5.07% (active) | 5.13% (active) | -0.373% (active) | 28.6% | -1.12% (active) | 19.3% | -6.52% (active) | 8.35% (active) | -45.9% (active) | 36.4%
Cc1cc(C)nc(NS(=O)(=O)c2ccc(N/C(N)=N/c3nccc(-c4cccs4)n3)cc2)n1 | 97.4% | 108% | 78.6% | 100% | 102% | 86.6% | 96.2% | 96.3% | 77.8% | 106%
